Records with an inconclusive call do not appear. Active and inactive are the calls of the source. Unless noted, calls follow the shape of the dose curve; as a rule, active = well fitted cell-killing curve with a large enough effect; inconclusive = small, poorly fitted or top-dose-only effect; inactive = flat fitted curve, though single readings scatter.
Assays:
[1] = Cell Viability - LYMP2-025 (AID 976); also: series mostly up to about 92 µM
Summary of the method: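 Human lymphoblastoid LYMP2-025 cells, 2500/well, exposed 24 h at 37 C in complete medium in 1536-well qHTS. Viability as cellular ATP by CellTiter-Glo luminescence; AC50 from Hill fits of concentration-response data.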

[2] = Cell Viability - LYMP2-002 (AID 977); also: series mostly up to about 92 µM
Summary of the method: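 Luminescent ATP readout (CellTiter-Glo, 30 min room temperature) after 24 h compound exposure at 37 C of a human lymphoblastoid line, 2500 cells/well. AC50 values derived by standard Hill fitting of qHTS concentration-response data.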

[3] = Cell Viability - LYMP2-006 (AID 978); also: series mostly up to about 92 µM; nearly all actives have a fitted effect of over 60% in size
Summary of the method: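 Concentration-dependent loss of intracellular ATP in a human lymphoblastoid line after 24 hr treatment at 37 C was measured by CellTiter-Glo luminescence, with AC50 values obtained from standard Hill-equation modelling.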

[4] = Cell Viability - LYMP2-007 (AID 979);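 also: cells exposed to compound for 24 h before reading; nearly all actives have a fitted effect of over 60% in size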
Summary of the method: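 Human lymphoblastoid LYMP2-007 cells (2500/well) preincubated 5 h at 37 C, then treated 24 h at 37 C in complete medium. Viability by CellTiter-Glo ATP luminescence after 30 min at room temperature; AC50 from Hill fits.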

[5] = Cell Viability - LYMP2-008 (AID 980); also: nearly all actives have a fitted effect of over 60% in size
Summary of the method: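 LYMP2-008 lymphoblastoid cells (2500/well) plated 5 h, then treated 24 h at 37 C in complete medium. Viability read as intracellular ATP by CellTiter-Glo luminescence after 30 min at room temperature; AC50 from Hill fits.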

[6] = Cell Viability - LYMP2-010 (AID 981); also: nearly all actives have a fitted effect of over 55% in size
Summary of the method: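 Human lymphoblastoid LYMP2-010 cells (2500/well) treated 24 h at 37 C in complete medium; viability read as intracellular ATP by CellTiter-Glo luminescence. AC50 from Hill fits of concentration-response data; tetraoctylammonium bromide positive control.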

[7] = Cell Viability - LYMP2-012 (AID 982);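 also: cellular ATP by luciferase luminescence where a drop means cytotoxicity; cells exposed to compound for one day before reading; nearly all actives have a fitted effect of over 55% in size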
[8] = Cell Viability - LYMP2-014 (AID 983); also: series mostly up to about 92 µM; nearly all actives have a fitted effect of over 50% in size
Summary of the method: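 LYMP2-014 human lymphoblastoid cells, 2500/well, treated 24 h at 37 C in complete medium; viability by CellTiter-Glo ATP luminescence after 30 min at room temperature. AC50 from Hill fits of qHTS concentration-response; tetraoctylammonium bromide positive control.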

[9] = Cell Viability - LYMP2-016 (AID 984); also: nearly all actives have a fitted effect of over 55% in size
Summary of the method: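 Acute toxicity in a Coriell human lymphoblastoid line is scored as loss of intracellular ATP over 24 h of treatment in complete medium. CellTiter-Glo signal is fitted across concentrations with the Hill equation to give AC50.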

[10] = Cell Viability - LYMP2-018 (AID 985);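 also: compound exposure lasted 24 hr at 37 °C; nearly all actives have a fitted effect of over 50% in size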
Summary of the method: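 Human lymphoblastoid LYMP2-018 cells, 2500/well, settled 5 hr at 37 C then exposed to compound 24 hr at 37 C; intracellular ATP measured by CellTiter-Glo luminescence. AC50 from Hill-equation concentration-response fits.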

[11] = Cell Viability - LYMP2-020 (AID 986); also: series mostly up to about 92 µM; nearly all actives have a fitted effect of over 55% in size
Summary of the method: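 Human lymphoblastoid LYMP2-020 cells (2500/well) preincubated 5 h at 37 C, then treated 24 h at 37 C. Viability measured as intracellular ATP by CellTiter-Glo luminescence after 30 min at room temperature; AC50 from Hill fits.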

[12] = Cell Viability - LYMP2-022 (AID 987); also: nearly all actives have a fitted effect of over 55% in size
Summary of the method: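 LYMP2-022 lymphoblastoid cells (2500/well, complete medium) were treated with compounds for 24 hours at 37 C; intracellular ATP was then read by CellTiter-Glo luminescence after 30 min at room temperature. AC50 values were derived from Hill-equation fits.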

[13] = Cell Viability - LYMP2-024 (AID 988); also: nearly all actives have a fitted effect of over 60% in size
Summary of the method: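 Human lymphoblastoid LYMP2-024 cells (2500/well) rested 5 hr, then treated with compound for 24 hr at 37 C in complete medium. Viability was measured as intracellular ATP by CellTiter-Glo luminescence. AC50 values came from Hill-equation fits.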

[14] = Cell Viability - LYMP2-026 (AID 989); also: nearly all actives have a fitted effect of over 50% in size
Summary of the method: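 Human lymphoblastoid LYMP2-026 cells, 2500/well, exposed to compound 24 h at 37 C in complete medium. Viability as intracellular ATP by CellTiter-Glo luminescence; AC50 from Hill fits of qHTS concentration-response.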

[15] = Cell Viability - LYMP1-002 - Assay at 24 hr (AID 993)
Summary of the method: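 Human lymphoblastoid LYMP1-002 cells (2500/well) treated 24 h at 37 °C; viability as intracellular ATP by CellTiter-Glo luminescence. Tetraoctylammonium bromide as positive control; AC50 from Hill-equation fits of qHTS concentration-response.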

[16] = Cell Viability - LYMP1-002 - Assay at 40 hr (AID 994); also: nearly all actives have a fitted effect of over 60% in size
Summary of the method: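 LYMP1-002 human lymphoblastoid cells (2500/well, complete medium) were treated with compounds for 40 hr at 37 C. Intracellular ATP was measured by CellTiter-Glo luminescence, and AC50 values came from Hill-equation fits of concentration-response data; tetraoctylammonium bromide was the positive control.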

[17] = qHTS Assay for Identification of Small Molecule Inducers of Hypoxia Response (AID 2120; active = well fitted curve in the direction sought with a large enough effect in the signal ratio, with a control signal flat, not every such curve was filed as active; the % refers to the signal ratio)
Summary of the method: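 HRE-bla ME-180 cells in Opti-MEM with 0.5% dialyzed FBS, pre-plated 4-5 h, then compound titration for 17 h at 37 degrees Celsius. CCF4 loaded 2.5 h at room temperature; 460/530 nm ratio gave %Activity and AC50 for induction.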

Measured: Potency

C1CCOC1
inactive: all assays above

COc1ccccc1[N+](=O)[O-]
inactive: all assays above

c1ccc(Nc2ccccc2)cc1
inactive: all assays above

C=CC(=O)OCCCC
inactive: all assays above

CCCCOCCOCCOCCCC
inactive: all assays above

CCOCCO
inactive: all assays above

CCCCCNCCCCC
not listed: [10]
inactive: all other assays above

O=[N+]([O-])c1ccccc1CCO
inactive: all assays above

NCCCCCCN
inactive: all assays above

Source: PubChem BioAssay (NCATS)
